In the supplement of paper PMC12350171:
Structures can show the parent of a compound that is named as a salt. Unmarked numbers belong to inactive results.

Experiments:
Settings in all cases: 20 µM
[1] = test system: Salmonella enterica typhimurium; assay: growth AUC normalised to DMSO control (fraction of control); higher = less growth inhibition, active = hit call of the paper
Summary of the method: (§1)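 Pathogens passaged twice anaerobically were inoculated at a starting OD578 of 0.01 into pre-reduced mGAM plates with drug at 20 μM and 1% DMSO, sealed with breathable membranes. Haemophilus parainfluenzae medium was supplemented with hemin and NAD. OD578 was read hourly for 24 h, with three biological replicates. Growth-curve AUC was computed by the trapezoidal rule up to the exponential-to-stationary transition and normalised to DMSO controls on the same plate.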

Shigella flexneri = assay: as above
Summary of the method: as §1

Vibrio cholerae = assay: as above
Summary of the method: as §1

[2] = test system: Yersinia pseudotuberculosis; assay: as above
Summary of the method: as §1

P. vulgatus RND KO = assay: growth AUC normalised to DMSO control (median) (fraction of control); higher = less growth inhibition, active = hit call of the paper
Summary of the method: (§2)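 For normalised area under the curve, growth curves were truncated at entry into stationary phase, integrated by the trapezoidal rule and divided against vehicle wells on the same plate. The curves came from strains passaged twice overnight without oxygen and then grown in mGAM in 96-well plates at a starting OD578 of 0.01. Each well held an approved-drug library compound at 20 μM with 1% DMSO, and OD578 was read hourly for 24 h in an anaerobic incubator. Values are medians of three biological replicates.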

P. vulgatus WT = assay: as above
Summary of the method: as §2

[3] = test system: S. enterica typhimurium WT; assay: as above
Summary of the method: as §2

[4] = test system: S. enterica typhimurium tolC KO; assay: as above
Summary of the method: as §2
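For growth AUC normalised to DMSO control (median) in this document: active when median AUC fell below 0.1.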

Structure (SMILES)	growth AUC normalised to DMSO control [1]	growth AUC normalised to DMSO control (Shigella flexneri)	growth AUC normalised to DMSO control (Vibrio cholerae)	growth AUC normalised to DMSO control [2]	growth AUC normalised to DMSO control (P. vulgatus RND KO)	growth AUC normalised to DMSO control (P. vulgatus WT)	growth AUC normalised to DMSO control [3]	growth AUC normalised to DMSO control [4]
COCC(=O)Nc1c(I)c(C(=O)NCC(O)CO)c(I)c(C(=O)N(C)CC(O)CO)c1I (stereo not drawn) [Iopromide]	1	1.03	1.06	1.02	1.05	1.05	1.02	1.01
CCCN(CCC)C(=O)C(CCC(=O)O)NC(=O)c1ccccc1 (stereo not drawn) [Proglumide]	1.01	1.04	1.05	1.02	1.02	1.06	1	0.99
C[C@]12CC[C@@H]3c4ccc(O)cc4CC[C@H]3[C@@H]1CCC2=O [Estrone]	0.984	0.96	0.0258 (active)	0.975	0.977	0.964	0.999	0.974
CC(C)NCC(O)COc1cccc2[nH]ccc12 (stereo not drawn) [Pindolol]	1.01	1.04	1.03	0.978	1.05	1.08	1	1.01
CCN1CCC[C@H]1CNC(=O)c1c(OC)ccc(Br)c1OC [Remoxipride hydrochloride]	1.01	1.04	1.03	1.01	1.03	1.06	1.01	1.01
O=C(CCNNC(=O)c1ccncc1)NCc1ccccc1 [Nialamide]	0.997	1.02	1.05	1.01	0.995	1.04	0.999	1.01
CC(=O)N(O)CCCCCNC(=O)CCC(=O)N(O)CCCCCNC(=O)CCC(=O)N(O)CCCCCN [Deferoxamine mesylate]	1.03	1.03	1.03	1	1.04	1.07	0.998	1
OCCN(CCO)c1nc(N2CCCCC2)c2nc(N(CCO)CCO)nc(N3CCCCC3)c2n1 [Dipyridamole]	1.01	1.01	1.01	1	1	0.997	1.02	0.956
Nc1nnc(-c2cccc(Cl)c2Cl)c(N)n1 [Lamotrigine]	0.963	0.933	1.03	1.01	0.95	0.986	0.957	0.962
OCCOCCN1CCN(C2=Nc3ccccc3Sc3ccccc32)CC1 [Quetiapine hemifumarate]	0.999	0.978	0.991	0.981	0.946	0.91	1.01	0.977
O=C(c1ccc(F)cc1)C1CCN(CCn2c(=O)[nH]c3ccccc3c2=O)CC1 [Ketanserin tartrate hydrate]	1.01	1.03	0.894	1	1.03	1.05	1.02	0.997
Cc1cnc(C(=O)NCCc2ccc(S(=O)(=O)NC(=O)NC3CCCCC3)cc2)cn1 [Glipizide]	1.01	0.984	1.01	1.01	1.04	0.998	1.01	0.996
CC=C(C)C(=O)OC1C(OC(C)=O)C2(CO)C(O)CC3(C)C(=CCC4C5(C)CCC(OC6OC(C(=O)O)C(OC7OC(CO)C(O)C(O)C7O)C(O)C6OC6OC(CO)C(O)C(O)C6O)C(C)(CO)C5CCC43C)C2CC1(C)C (stereo not drawn) [Beta-Escin]	0.997	1	0.995	0.999	0.998	0.981	0.977	1
CC(C)(C)NCC(O)COc1cccc2c1CCC(=O)N2 (stereo not drawn) [Carteolol hydrochloride]	1	0.985	0.993	1	0.945	0.968	0.998	0.991
CCN(CC)CCOc1ccc(C(=C(Cl)c2ccccc2)c2ccccc2)cc1 [(Z,E) Clomiphene citrate]	1.02	1.02	1.01	1.02	0.902	0.964	1.01	0.983
CC1Cc2ccccc2N1NC(=O)c1ccc(Cl)c(S(N)(=O)=O)c1 (stereo not drawn) [Indapamide]	1	0.985	1.01	0.992	0.999	1.02	1	0.988

Structure (SMILES)	growth AUC normalised to DMSO control [1]	growth AUC normalised to DMSO control (Shigella flexneri)	growth AUC normalised to DMSO control (Vibrio cholerae)	growth AUC normalised to DMSO control [2]	growth AUC normalised to DMSO control (P. vulgatus RND KO)	growth AUC normalised to DMSO control (P. vulgatus WT)	growth AUC normalised to DMSO control [3]	growth AUC normalised to DMSO control [4]
CC(C)(C)NC(=O)[C@H]1CC[C@H]2[C@@H]3CC[C@H]4NC(=O)C=C[C@]4(C)[C@H]3CC[C@]12C [Finasteride]	1.02	1.02	1.03	1.01	1.02	1.04	1.01	0.895
CC[C@H](c1ccc(O)cc1)[C@@H](CC)c1ccc(O)cc1 [Hexestrol]	0.998	1	0.932	0.999	0.766	0.825	0.989	0.889
Nc1nc(NC2CC2)c2ncn([C@H]3C=C[C@@H](CO)C3)c2n1 [Abacavir sulfate]	1.01	0.989	0.989	0.971	0.989	1.01	1.01	1
NS(=O)(=O)c1cc(Cl)c(Cl)c(S(N)(=O)=O)c1 [Dichlorphenamide]	1.01	1.06	1.07	1.02	1.05	1.04	0.995	1.01
c1ccc2c(CC3=NCCN3)cccc2c1 [Naphazoline hydrochloride]	0.994	1.01	1.01	1	0.958	0.943	0.992	0.999
CCOC(=O)C(C)(C)Oc1ccc(Cl)cc1 [Clofibrate]	1.03	1.01	1.03	1.02	1.03	1.04	1	0.991
CC(N)(Cc1ccc(O)c(O)c1)C(=O)O (stereo not drawn) [(L) Methyldopa]	1.01	1.01	1.01	0.973	1.03	1.05	1.01	1.01
Cc1cc(C)nc(NS(=O)(=O)c2ccc(N)cc2)n1 [Sulfamethazine sodium salt]	0.985	0.986	0.982	1.01	0.996	0.988	0.992	1.01
COCCOC(=O)C1=C(C)NC(C)=C(C(=O)OC(C)C)C1c1cccc([N+](=O)[O-])c1 (stereo not drawn) [Nimodipine]	0.984	0.939	0.956	0.957	1.02	1	0.991	0.967
CCN(CCCc1ccccc1)CCCc1ccccc1 [Alverine citrate salt]	0.985	0.966	0.841 (active)	0.971	1.02	1.03	1	0.961
COC(=O)C1=C(C)NC(C)=C(C(=O)OC(C)C)C1c1cccc2nonc12 (stereo not drawn) [Isradipine]	1.01	1.02	1.02	1	1.02	1.05	1.02	0.979
Cc1cn([C@H]2C=C[C@@H](CO)O2)c(=O)[nH]c1=O [Stavudine]	1.01	1.03	1.03	0.992	1	1.05	1.03	1.02
COc1ccc2cc([C@@H](C)C(=O)O)ccc2c1 [(R) Naproxen sodium salt]	1.02	1.08	1.06	1.03	1.06	1.07	1	1.02
Cc1c(NC(C)C)c(=O)n(-c2ccccc2)n1C [Isopyrin hydrochloride]	1.02	1.01	1.02	0.982	1.02	1.06	1	1.01
O=C(O)CCNC(=O)c1ccc(/N=N/c2ccc(O)c(C(=O)O)c2)cc1 [Balsalazide disodium salt]	1.03	1.03	1.05	1	1.02	1.08	0.996	1.02
